mHTT-CaM PPI inh = mutant huntingtin-calmodulin interaction inhibitors – biochemical, AlphaScreen, primary screen; AlphaScreen His-mHTT/GST-CaM binding, luminescence; 190,000 compounds, 3.6% hits; AID 1671202, 2021; inhibition, % at 15 µM; P42858;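 note: 0% = both proteins with DMSO and 100% = one protein alone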
Pf apPOL block = Pf-apPOL inhibitors, biochemical, fluorescence; AID 1794808, 2022; 210,000 compounds, 0.25% hits; Recombinant Pf-apPOL, molecular beacon fluorescence, 1.5 h; inhibition, % at 10 µM
An asterisk follows results filed as active. The entries come from a sample that favours hits as a whole. Cut-off read from the data, not from the text of the source: active = inhibition above about 50%; inactive = the rest.

COc1cc(/C=C2\C(=O)ON=C2C)ccc1OCc1ccc(F)cc1 was read as mHTT-CaM PPI inh 99* and Pf apPOL block -2.
CC(C)(Oc1ccc(Cl)cc1)C(=O)Nc1nnc(-c2ccsc2)o1 was read as mHTT-CaM PPI inh 43 and Pf apPOL block -112.
CC(=O)Nc1cccc2c(C(=O)NC(C)c3ccc(C)cc3C)ccnc12 (centres undefined) was read as mHTT-CaM PPI inh 0 and Pf apPOL block 0.
For O=C(COc1ccccc1)NCCNc1ccc(Nc2ccccn2)nn1 the results were mHTT-CaM PPI inh 87* and Pf apPOL block -10.
`Cc1c(Cl)cccc1NS(=O)(=O)c1cc2c(s1)CCN(C(=O)C1CCC1)C2` gave mHTT-CaM PPI inh 51* and Pf apPOL block -3.
Screening O=[N+]([O-])c1cc(C(F)(F)F)cc([N+](=O)[O-])c1Sc1nnnn1-c1ccccc1 returned mHTT-CaM PPI inh 100* and Pf apPOL block 4.
`COc1ccc(Cn2cc(S(=O)(=O)N3CCCC3)ccc2=O)cc1F` gave mHTT-CaM PPI inh 0 and Pf apPOL block -2.
Cc1ccc(-c2ccc(C=C3C(=O)OC(C)(C)OC3=O)o2)cc1 was read as mHTT-CaM PPI inh 7 and Pf apPOL block 4.
CC(=O)N1N=C(c2ccccc2)CC1c1ccc(N(C)C)cc1 (centres undefined) was read as mHTT-CaM PPI inh 19 and Pf apPOL block -7.
Screening Cc1ccc(C)n1-c1ccc(S(N)(=O)=O)cc1 returned mHTT-CaM PPI inh 75* and Pf apPOL block -3.
Screening CSc1nnc2c(n1)OC(c1ccc(Br)cc1)N(C(C)=O)c1ccccc1-2 (centres undefined) returned mHTT-CaM PPI inh 75* and Pf apPOL block -6.
Screening C=C[C@H](CC(C)C)N(Cc1ccccc1)S(=O)(=O)N(Cc1ccccc1)[C@@H](C=C)CC(C)C returned mHTT-CaM PPI inh -12 and Pf apPOL block -3.
`O=C(CN1C(=O)C(c2ccc(F)cc2)=NC12CCCCC2)Nc1ccc(F)cc1` gave mHTT-CaM PPI inh 12 and Pf apPOL block -6.
For O=C(Cc1ccc(Cl)cc1)N1CCCCC1CCN1CCCCC1 (centres undefined) the results were mHTT-CaM PPI inh 1 and Pf apPOL block -9.
For O=C(Nc1cccc(Cl)c1Cl)c1cnn2cccnc12 the results were mHTT-CaM PPI inh 6 and Pf apPOL block -1.
For O=C(Nc1cccc(NC(=O)c2ccncc2)c1)c1ccncc1 the results were mHTT-CaM PPI inh 0 and Pf apPOL block 99*.
COc1ccc(NC(=O)C2CCN(c3ccc(Cl)cc3)C2=O)cc1 (centres undefined) was read as mHTT-CaM PPI inh 3 and Pf apPOL block 4.
For O=C(CSc1nc2c(c(=O)n1-c1ccc(F)cc1)SCC2)Nc1ccc(F)cc1F the results were mHTT-CaM PPI inh -3 and Pf apPOL block -1.
`CCCn1ccc2sc(C)c(C(=O)N3CCCC3)c2c1=O` gave mHTT-CaM PPI inh 6 and Pf apPOL block 3.
Screening CN(C)Cc1cc(Cl)ccc1O returned mHTT-CaM PPI inh -3 and Pf apPOL block 2.
`CCOc1ccc(CNC(=O)C2CCCN(c3cc(=O)n(C)c(=O)n3C)C2)cc1OCC` (centres undefined) gave mHTT-CaM PPI inh -1 and Pf apPOL block -5.
For CCOc1ccccc1C1N(c2ccc(Cl)cc2)C(=O)C2CCCN21 (centres undefined) the results were mHTT-CaM PPI inh 51* and Pf apPOL block -2.
For Cc1cccc(C(=O)N2CCN(c3nnc4cccc(C)n34)CC2)c1 the results were mHTT-CaM PPI inh -6 and Pf apPOL block 1.
O=C(Nc1nnc(COc2ccccc2)o1)c1ccccn1 was read as mHTT-CaM PPI inh 0 and Pf apPOL block -9.
`CCN1c2cc(Cl)ccc2C(=O)NC12CCN(C(=O)NCc1ccc(C)cc1)CC2` gave mHTT-CaM PPI inh -3 and Pf apPOL block -3.
CCOc1ccc(/C=C2\OC(=O)c3c2cc(C)[nH]c3=O)cc1 was read as mHTT-CaM PPI inh 28 and Pf apPOL block -4.
For CN1CCN(C(=O)C2CCN(c3nc4ccc(-c5cccs5)nc4s3)CC2)CC1 the results were mHTT-CaM PPI inh 16 and Pf apPOL block -2.
Cc1ccc(-c2ccc(/C=C/[N+](=O)[O-])o2)c(Br)c1 was read as mHTT-CaM PPI inh 79* and Pf apPOL block 1.
O=S(=O)(Nc1ccc(Cl)cn1)c1ccc2[nH]c3c(c2c1)CCCC3 was read as mHTT-CaM PPI inh 55* and Pf apPOL block -2.

Compound activity from PubChem BioAssay.
